Results filed as inconclusive are left out. Unmarked numbers belong to inactive results. Activity calls are given as the source filed them. Calls follow the shape of the dose curve; as a rule, active = well fitted curve in the direction sought with a large enough effect; inconclusive = small, poorly fitted or top-dose-only effect, or another doubt; inactive = no such curve, though single readings can be large; an effect the other way counts as inactive or inconclusive.
Experiment: S16 Schwann cell viability assay (CellTiter-Glo assay) (AID 624031);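 also: native untransfected S16 rat Schwann cells; cellular ATP luminescence as a viability measure; plate controls were DMSO-treated cells for no effect and cell-free wells for full effect; nearly all actives have a fitted effect of over 70% in size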
Details: S16 rat Schwann cells viability, 24 h; series mostly up to 57.5 µM; activity change, negative = cytotoxicity: at the top concentration
Outline: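 Following overnight culture in 10% FBS DMEM, parental S16 rat Schwann cells are dosed for 24 h at 37 °C. Viability is read as CellTiter-Glo luminescence and expressed as % activity relative to DMSO (0%) and no-cell wells.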

Row | SMILES | activity change, negative = cytotoxicity
1 | CCOC(=S)SSC(=S)OCC | 0%
2 | CNC(=O)[C@H](Cc1c[nH]c2ccccc12)NC(=O)[C@@H](CC(=O)NO)CC(C)C | -10.1%
3 | CCOC(=O)c1c[nH]c2cc(OCC(C)C)c(OCC(C)C)cc2c1=O | -3.64%
4 | Cc1cccc(C)c1NC(=O)C1CCCCN1C (stereo not given) | 0.732%
5 | O=C(CCCN1CCN2CCCC2C1)c1ccc(F)cc1 (stereo not given) | 0.522%
6 | CC1(O)CCC(C(C)(C)O)CC1 (stereo not given) | -13%
7 | N[C@H](CC(=O)O)C(=O)O | -1.6%
8 | CC12CCC(C[N+](C)(CCC[N+](C)(C)C)C1)C2(C)C (stereo not given) | -18.7%
9 | CC1CC(O)CC(C)(C)C1 (stereo not given) | -6.34%
10 | CC(C)=CCC/C(C)=C/CC/C(C)=C/CC/C=C(\C)CC/C=C(\C)CCC=C(C)C | -23.1%
11 | COC(=O)CCC[N+](C)(C)C | -1.98%
12 | CCOc1ccc(S(=O)(=O)O)c2cccnc12 | 8.65%
13 | O=P(O)(O)CP(=O)(O)O | -5.51%
14 | CCCc1ccc(C(=O)O)cc1 | 0.251%
15 | CCCCC[C@H](O)/C=C/[C@@H]1[C@H]2C/C(=C/CCCC(=O)O)O[C@H]2C[C@H]1O | 12.3%
16 | O=C(O)[C@H]1CN(C/C=C/P(=O)(O)O)CCN1 | -3.14%
17 | Nc1nc(=O)n([C@@H]2CS[C@H](CO)O2)cc1F | -4.08%
18 | CN1c2c(nc(N)[nH]c2=O)NCC1CNc1ccc(C(=O)NC(CCC(=O)O)C(=O)O)cc1 (stereo not given) | 0.135%
19 | O=C(Nc1ccc(O)cc1)c1ccccc1O | -0.776%

Row | SMILES | activity change, negative = cytotoxicity
20 | CN1C(=O)OC(C)(C)C1=O | -0.854% [at 25.7 µM]
21 | CC(C)Cc1ccc([C@@H](C)C(=O)NS(C)(=O)=O)cc1 | -27.1%
22 | CO/N=C(\C(=O)N[C@@H]1C(=O)N2C(C(=O)[O-])=C(C[n+]3cccc4c3CCC4)CS[C@H]12)c1csc(N)n1 | 1.93%
23 | NC(=O)C1c2ccccc2CCc2ccccc21 | -21.3%
24 | Cc1cc(C(=O)NCCc2ccc(S(=O)(=O)NC(=O)NN3CCCCCC3)cc2)no1 | 0%
25 | FCOC(C(F)(F)F)C(F)(F)F | -5.97%
26 | Cc1ccc(C(C)(C)c2ccc(C)cc2)cc1 | 13.5%
27 | FC(F)OC(Cl)C(F)(F)F (stereo not given) | -2.7%
28 | CCCC(=O)O | -22.5%
29 | CC1(C)S[C@@H]2[C@H](NC(=O)C3(N)CCCCC3)C(=O)N2[C@H]1C(=O)O | -19.9%
30 | COC(=O)[C@@H](N)CS | 9.1%
31 | Cc1cc(-c2ccc(N=Nc3ccc4c(S(=O)(=O)O)cc(S(=O)(=O)O)c(N)c4c3O)c(C)c2)ccc1N=Nc1ccc2c(S(=O)(=O)O)cc(S(=O)(=O)O)c(N)c2c1O | -11.4%
32 | C[C@H](O)CN(C)C | -9.66%
33 | O=C(O)CCC/C=C\C[C@@H]1[C@@H](/C=C/[C@@H](O)COc2cccc(Cl)c2)[C@H](O)C[C@@H]1O | 3.18%
34 | S=C=Nc1ccc(N=C=S)cc1 | -19.8%
35 | CC(C)c1ncc([N+](=O)[O-])n1C | 14.7%
36 | O=C(O)C1=C(CSc2nnnn2CS(=O)(=O)O)CS[C@@H]2[C@H](NC(=O)[C@H](O)c3ccccc3)C(=O)N12 | 0.213%
37 | O=S(=O)(O)CCCS(=O)(=O)O | -3.34%
38 | CC1C(=O)CC2C3(C)CCC2(C(C)C(=O)O)C(=O)C13 (stereo not given) | -8.82%

Experiment: S16 Schwann cell PMP22 intronic element firefly luciferase assay (AID 624032); also: nearly all actives have a fitted effect of over 30% in size; also: potency is read from the fitted curve at half-maximal effect;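 as to activity change, negative = inhibition: plate controls were DMSO for no effect and PTC124 positive control mean for full effect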
Details: S16 rat Schwann cells, PMP22 element FLuc, 24 h; series mostly up to 57.5 µM; activity change, negative = inhibition: at the top concentration
Outline: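 Rat S16 Schwann cells stably carrying a PMP22 intronic element-driven Fluc reporter were seeded overnight, then exposed to compounds for 24 h at 37 °C. Luminescence was normalized to PTC124 (positive control) and DMSO (0% activity).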

Row | SMILES | activity change, negative = inhibition | Potency
39 | CCOC(=S)SSC(=S)OCC | 12.5% | 
40 | CNC(=O)[C@H](Cc1c[nH]c2ccccc12)NC(=O)[C@@H](CC(=O)NO)CC(C)C | -18.6% | 
41 | CCOC(=O)c1c[nH]c2cc(OCC(C)C)c(OCC(C)C)cc2c1=O | 22.4% | 
42 | Cc1cccc(C)c1NC(=O)C1CCCCN1C (stereo not given) | 0.484% | 
43 | O=C(CCCN1CCN2CCCC2C1)c1ccc(F)cc1 (stereo not given) | 9.35% | 
44 | CC1(O)CCC(C(C)(C)O)CC1 (stereo not given) | 15.6% | 
45 | N[C@H](CC(=O)O)C(=O)O | 8.06% | 
46 | CC1CC(O)CC(C)(C)C1 (stereo not given) | -9.96% | 
47 | CC(C)=CCC/C(C)=C/CC/C(C)=C/CC/C=C(\C)CC/C=C(\C)CCC=C(C)C | -2.73% | 
48 | COC(=O)CCC[N+](C)(C)C | -6.13% | 
49 | CCOc1ccc(S(=O)(=O)O)c2cccnc12 | -3.45% | 
50 | O=P(O)(O)CP(=O)(O)O | 3.66% | 
51 | CCCc1ccc(C(=O)O)cc1 | -7.86% | 
52 | CCCCC[C@H](O)/C=C/[C@@H]1[C@H]2C/C(=C/CCCC(=O)O)O[C@H]2C[C@H]1O | 3.93% | 
53 | O=C(O)[C@H]1CN(C/C=C/P(=O)(O)O)CCN1 | -6.96% | 
54 | Nc1nc(=O)n([C@@H]2CS[C@H](CO)O2)cc1F | -11.2% | 
55 | CN1c2c(nc(N)[nH]c2=O)NCC1CNc1ccc(C(=O)NC(CCC(=O)O)C(=O)O)cc1 (stereo not given) | 2.4% | 
56 | O=C(Nc1ccc(O)cc1)c1ccccc1O | 91.8% | 
57 | CN1C(=O)OC(C)(C)C1=O | 12.8% [at 25.7 µM] | 

Row | SMILES | activity change, negative = inhibition | Potency
58 | CC(C)Cc1ccc([C@@H](C)C(=O)NS(C)(=O)=O)cc1 | -13.2% | 
59 | CO/N=C(\C(=O)N[C@@H]1C(=O)N2C(C(=O)[O-])=C(C[n+]3cccc4c3CCC4)CS[C@H]12)c1csc(N)n1 | -27.3% | 
60 | NC(=O)C1c2ccccc2CCc2ccccc21 | -7.88% | 
61 | Cc1cc(C(=O)NCCc2ccc(S(=O)(=O)NC(=O)NN3CCCCCC3)cc2)no1 | -12.3% | 
62 | FCOC(C(F)(F)F)C(F)(F)F | 27.3% | 
63 | Cc1ccc(C(C)(C)c2ccc(C)cc2)cc1 | 4.69% | 
64 | FC(F)OC(Cl)C(F)(F)F (stereo not given) | -6.77% | 
65 | CCCC(=O)O | -0.761% | 
66 | CC1(C)S[C@@H]2[C@H](NC(=O)C3(N)CCCCC3)C(=O)N2[C@H]1C(=O)O | -4.78% | 
67 | COC(=O)[C@@H](N)CS | -10.5% | 
68 | Cc1cc(-c2ccc(N=Nc3ccc4c(S(=O)(=O)O)cc(S(=O)(=O)O)c(N)c4c3O)c(C)c2)ccc1N=Nc1ccc2c(S(=O)(=O)O)cc(S(=O)(=O)O)c(N)c2c1O |  | 8.09 µM (active)
69 | C[C@H](O)CN(C)C | 1.45% | 
70 | O=C(O)CCC/C=C\C[C@@H]1[C@@H](/C=C/[C@@H](O)COc2cccc(Cl)c2)[C@H](O)C[C@@H]1O | -5.91% | 
71 | S=C=Nc1ccc(N=C=S)cc1 | -16.5% | 
72 | CC(C)c1ncc([N+](=O)[O-])n1C | 1.5% | 
73 | O=C(O)C1=C(CSc2nnnn2CS(=O)(=O)O)CS[C@@H]2[C@H](NC(=O)[C@H](O)c3ccccc3)C(=O)N12 | -0.696% | 
74 | O=S(=O)(O)CCCS(=O)(=O)O | 4.53% | 
75 | CC1C(=O)CC2C3(C)CCC2(C(C)C(=O)O)C(=O)C13 (stereo not given) | -13.7% | 

— PubChem BioAssay (NCATS)
